Measurements: PubChem BioAssay AID1159580 (chemical genetic matrix, 2015)
Values joined by “and” are separate entries in the source; they are usually repeats but may differ in a detail not shown here. Identical values can stand only once. Hit rate of the full screen: of about 5,500 compounds, about 2,000 (36%) were called active. Inconclusive results (about 18%) are left out. Cut-off read from the data, not from the text of the source: active = normalized growth mostly below about 0.91 (no sharp cut-off); inconclusive = no clear call, values can overlap the other calls; inactive = mostly above about 0.92. Some of the results follow.

Assay: chemical genetic growth profiling, strain panel (AID 1159580);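 note: tested at 20 µM; growth read once vehicle control cultures reached saturation at 30 °C; 1 = growth at the plate median or of vehicle wells; lower values mean less growth of the strain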
Details: growth OD

Measured: normalized growth

CN(C)CCC(c1ccccc1)c1ccccn1 (centres undefined)
inactive: S. cerevisiae deletion strains, locus YJR066W, strain TOR1, hits give low values 0.93 | S. cerevisiae deletion strains, locus YJR075W, strain HOC1, hits give low values 1.01 and 0.951 | S. cerevisiae deletion strains, locus YKL009W, strain mrt4, hits give low values 1.03 | S. cerevisiae deletion strains, locus YKL068W, hits give low values 1 | S. cerevisiae deletion strains, locus YKL085W, strain MDH1 (second series), hits give low values 1.01 | S. cerevisiae deletion strains, locus YKL085W, strain MDH1, hits give low values 1.01 | S. cerevisiae deletion strains, locus YKL160W, strain elf1, hits give low values 1.01 | S. cerevisiae deletion strains, locus YKL190W, strain CNB1, hits give low values 1.01 | S. cerevisiae deletion strains, locus YKR001C, strain vps1, hits give low values 1 | S. cerevisiae deletion strains, locus YKR026C, strain gcn3, hits give low values 1.03 | S. cerevisiae deletion strains, locus YKR091W, strain srl3, hits give low values 1 | S. cerevisiae deletion strains, locus YLL001W, strain dnm1, hits give low values 1.02 | S. cerevisiae deletion strains, locus YLL026W, hits give low values 1.02 | S. cerevisiae deletion strains, locus YLL041C, strain sdh2, hits give low values 1.02 | S. cerevisiae deletion strains, locus YLR027C, strain aat2, hits give low values 1.01 | S. cerevisiae deletion strains, locus YLR039C, strain RIC1, hits give low values 1.05 | S. cerevisiae deletion strains, locus YLR058C, strain SHM2, hits give low values 1 | S. cerevisiae deletion strains, locus YLR102C, strain apc9, hits give low values 1 | S. cerevisiae deletion strains, locus YLR113W, strain HOG1, hits give low values 0.981 | S. cerevisiae deletion strains, locus YLR221C, strain rsa3, hits give low values 1.01 | S. cerevisiae deletion strains, locus YLR258W, strain gsy2, hits give low values 1.01 | S. cerevisiae deletion strains, locus YLR262C, strain YPT6 (second series), hits give low values 1.03 | S. cerevisiae deletion strains, locus YLR262C, strain YPT6, hits give low values 1.01 | S. cerevisiae deletion strains, locus YLR268W, strain sec22, hits give low values 1.04 | S. cerevisiae deletion strains, locus YLR320W, strain mms22, hits give low values 1.01 | S. cerevisiae deletion strains, locus YLR330W, strain CHS5, hits give low values 1.01 | S. cerevisiae deletion strains, locus YLR342W, strain FKS1 (second series), hits give low values 1.03 | S. cerevisiae deletion strains, locus YLR342W, strain FKS1, hits give low values 1.01 | S. cerevisiae deletion strains, locus YLR357W, strain rsc2, hits give low values 1.02 | S. cerevisiae deletion strains, locus YLR370C, strain arc18, hits give low values 1.02 | S. cerevisiae deletion strains, locus YLR371W, strain rom2, hits give low values 1.01 | S. cerevisiae deletion strains, locus YLR384C, strain iki3, hits give low values 1.01 | S. cerevisiae deletion strains, locus YLR418C, strain cdc73, hits give low values 0.995 | S. cerevisiae deletion strains, locus YML016C, strain PPZ1, hits give low values 1 | S. cerevisiae deletion strains, locus YML032C, strain rad52, hits give low values 1.01 | S. cerevisiae deletion strains, locus YML120C, strain ndi1, hits give low values 1.01 | S. cerevisiae deletion strains, locus YML124C, strain tub3, hits give low values 1 | S. cerevisiae deletion strains, locus YMR058W, strain fet3, hits give low values 1.02 | S. cerevisiae deletion strains, locus YMR078C, strain ctf18, hits give low values 1.01 | S. cerevisiae deletion strains, locus YMR125W, strain sto1, hits give low values 1.01 | S. cerevisiae deletion strains, locus YMR129W, hits give low values 1.01 | S. cerevisiae deletion strains, locus YMR205C, strain PFK2, hits give low values 1.01 | S. cerevisiae deletion strains, locus YMR223W, strain ubp8, hits give low values 0.983 | S. cerevisiae deletion strains, locus YMR231W, strain pep5, hits give low values 1.02 | S. cerevisiae deletion strains, locus YMR263W, strain SAP30, hits give low values 1 and 0.998 | S. cerevisiae deletion strains, locus YMR307W, strain GAS1, hits give low values 1.03 and 0.977 | S. cerevisiae deletion strains, locus YNL067W, strain RPL9B, hits give low values 0.996 | S. cerevisiae deletion strains, locus YNL071W, strain lat1, hits give low values 1.01 | S. cerevisiae deletion strains, locus YNL128W, strain TEP1, hits give low values 1.02 | S. cerevisiae deletion strains, locus YNL175C, strain NOP13, hits give low values 1.01 | S. cerevisiae deletion strains, locus YNL183C, strain NPR1, hits give low values 0.939 | S. cerevisiae deletion strains, locus YNL197C, strain WHI3, hits give low values 1.01 | S. cerevisiae deletion strains, locus YNL209W, strain ssb2, hits give low values 1.02 | S. cerevisiae deletion strains, locus YNL224C, strain SQS1, hits give low values 1 | S. cerevisiae deletion strains, locus YNL233W, strain BNI4, hits give low values 1 | S. cerevisiae deletion strains, locus YNL248C, strain rpa49, hits give low values 1 | S. cerevisiae deletion strains, locus YNL250W, strain rad50, hits give low values 0.997 | S. cerevisiae deletion strains, locus YNL271C, strain bni1, hits give low values 0.993 | S. cerevisiae deletion strains, locus YNL298W, strain CLA4, hits give low values 1.01 | S. cerevisiae deletion strains, locus YNL307C, strain MCK1, hits give low values 1.01 | S. cerevisiae deletion strains, locus YNL322C, strain KRE1 (second series), hits give low values 1.01 | S. cerevisiae deletion strains, locus YNR049C, strain mso1, hits give low values 1.02 | S. cerevisiae deletion strains, locus YNR052C, strain pop2, hits give low values 1.01 | S. cerevisiae deletion strains, locus YOL006C, strain TOP1, hits give low values 0.993 | S. cerevisiae deletion strains, locus YOL012C, strain htz1 2.13 | S. cerevisiae deletion strains, locus YOL147C, strain pex11, hits give low values 1 | S. cerevisiae deletion strains, locus YOR001W, strain rrp6, hits give low values 0.988 | S. cerevisiae deletion strains, locus YOR061W, strain CKA2, hits give low values 1 | S. cerevisiae deletion strains, locus YOR069W, strain VPS5, hits give low values 1.01 | S. cerevisiae deletion strains, locus YOR070C, strain gyp1, hits give low values 1.01 | S. cerevisiae deletion strains, locus YOR080W, strain dia2, hits give low values 1.01 | S. cerevisiae deletion strains, locus YOR083W, strain WHI5 (second series), hits give low values 1.03 | S. cerevisiae deletion strains, locus YOR083W, strain WHI5, hits give low values 1.01 | S. cerevisiae deletion strains, locus YOR106W, strain vam3, hits give low values 1 | S. cerevisiae deletion strains, locus YOR136W, strain idh2, hits give low values 0.99 | S. cerevisiae deletion strains, locus YOR144C, strain elg1, hits give low values 0.995 | S. cerevisiae deletion strains, locus YOR184W, strain ser1, hits give low values 1.01 | S. cerevisiae deletion strains, locus YOR231W, strain MKK1, hits give low values 0.981 | S. cerevisiae deletion strains, locus YOR265W, strain rbl2, hits give low values 1 | S. cerevisiae deletion strains, locus YOR270C, strain vph1, hits give low values 0.997 | S. cerevisiae deletion strains, locus YOR290C, strain snf2, hits give low values 1.04 | S. cerevisiae deletion strains, locus YOR316C, strain cot1, hits give low values 1 | S. cerevisiae deletion strains, locus YPL051W, strain arl3, hits give low values 1.01 | S. cerevisiae deletion strains, locus YPL055C, strain LGE1, hits give low values 0.985 | S. cerevisiae deletion strains, locus YPL078C, strain atp4, hits give low values 1.01 | S. cerevisiae deletion strains, locus YPL106C, strain sse1, hits give low values 1 | S. cerevisiae deletion strains, locus YPL240C, strain hsp82, hits give low values 0.989 | S. cerevisiae deletion strains, locus YPL256C, strain CLN2, hits give low values 0.928 | S. cerevisiae deletion strains, locus YPR119W, strain clb2, hits give low values 1 | S. cerevisiae deletion strains, locus YPR141C, strain kar3, hits give low values 0.994 | S. cerevisiae deletion strains, locus YPR163C, strain tif3, hits give low values 1.01 | S. cerevisiae deletion strains, locus YPR167C, strain met16, hits give low values 0.999 | S. cerevisiae deletion strains, strain wtn01, hits give low values 1 | S. cerevisiae strains, strain wild type, hits give low values 1.01
